Data reported in PubChem BioAssay (NCI).
The panel holds about 83,000 compounds, 20% with a hit somewhere; the sample as a whole holds those more often.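 Plates (96-well) were seeded with cells, treated with compound at one concentration, and incubated for 48 hours before percent growth was determined.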 Active and inactive are the calls of the source. The calls were made as follows: active = growth percent below 10; inactive = the rest.

Assays:
Experiment in all cases: NCI-60 one-dose screen, 48 h (100 = growth as untreated, 0 = no growth, -100 = all killed)
Settings in all cases: 10 µM unless noted
NCI-H23 lung = test system: NCI-H23 lung
NCI-H226 lung = test system: NCI-H226 lung
NCI-H322M lung = test system: NCI-H322M lung
HOP-62 NSCLC = test system: HOP-62 NSCLC
NCI-H460 lung = test system: NCI-H460 lung
HOP-92 NSCLC = test system: HOP-92 NSCLC
NCI-H522 lung = test system: NCI-H522 lung
A549/ATCC NSCLC = test system: A549/ATCC NSCLC
786-0 renal = test system: 786-0 renal
COLO 205 colon = test system: COLO 205 colon

Measured: growth

NC(N)=N/N=C/c1ccccc1
inactive: NCI-H23 lung 102% | NCI-H226 lung 97.8% | NCI-H322M lung 91.2% | HOP-62 NSCLC 101% | NCI-H460 lung 103% | HOP-92 NSCLC 95.8% | NCI-H522 lung 85.6% | A549/ATCC NSCLC 97.4% | 786-0 renal 103% | COLO 205 colon 99.9%

CCCCn1c(C)nc2ccc(Nc3nc(Cl)nc4nc[nH]c34)cc21
inactive: NCI-H23 lung 75.3% | NCI-H226 lung 62.4% | NCI-H322M lung 82.5% | HOP-62 NSCLC 66.1% | NCI-H460 lung 70.9% | NCI-H522 lung 73.2% | A549/ATCC NSCLC 81.4% | 786-0 renal 55.4% | COLO 205 colon 86.8%
active: HOP-92 NSCLC -11.2%

OC(c1cc2cc(Cl)ccc2c2cc(C(F)(F)F)ccc12)C1CCCCN1 (stereo not given)
active: NCI-H23 lung -78.8% | NCI-H226 lung -73% | NCI-H322M lung -42.7% | HOP-62 NSCLC -92.3% | NCI-H460 lung -67.8% | HOP-92 NSCLC -76.1% | NCI-H522 lung -89.6% | A549/ATCC NSCLC -85.9% | 786-0 renal -67.5% | COLO 205 colon -87.2%

Nc1ncnc2c1N=C(c1ccc(F)cc1)CC(c1sc(Cl)nc1Cl)N2 (stereo not given)
inactive: NCI-H23 lung 92.9% | NCI-H226 lung 90.1% | NCI-H322M lung 106% | HOP-62 NSCLC 105% | NCI-H460 lung 101% | HOP-92 NSCLC 71% | NCI-H522 lung 88.7% | A549/ATCC NSCLC 92.4% | 786-0 renal 92.6% | COLO 205 colon 104%

CC(C)c1[nH]ncc1-c1nc2ccc3[nH]ncc3c2c2c1CCCC2
inactive: NCI-H23 lung 32.7% | NCI-H226 lung 35.5% | NCI-H322M lung 39.7% | HOP-62 NSCLC 30.5% | NCI-H460 lung 16.1% | HOP-92 NSCLC 58.5% | NCI-H522 lung 41% | A549/ATCC NSCLC 13.9% | 786-0 renal 23.2%
active: COLO 205 colon 7.79%

Nc1nc(N)c2cc(Sc3ccc(Cl)cc3)ccc2n1
active: HOP-92 NSCLC 6.59% | COLO 205 colon -45.6%
inactive: NCI-H23 lung 33.6% | NCI-H226 lung 48.9% | NCI-H322M lung 27.7% | HOP-62 NSCLC 53.1% | NCI-H460 lung 13.4% | NCI-H522 lung 21% | A549/ATCC NSCLC 15.2% | 786-0 renal 28%

COc1ccc2[nH]cc(C(c3ccc(Cl)cc3)N3CCCC3)c2c1 (stereo not given)
inactive: NCI-H23 lung 93.2% | NCI-H226 lung 98.2% | NCI-H322M lung 94.3% | HOP-62 NSCLC 97.6% | NCI-H460 lung 101% | HOP-92 NSCLC 79.2% | NCI-H522 lung 82.1% | A549/ATCC NSCLC 98.8% | 786-0 renal 102% | COLO 205 colon 114%

O=C(c1ccccc1)N(CCCCl)C(=O)N(CCCCl)C(=O)c1ccccc1
inactive: NCI-H23 lung 83.1% | NCI-H226 lung 94.9% | NCI-H322M lung 92.9% | HOP-62 NSCLC 86.7% | NCI-H460 lung 108% | HOP-92 NSCLC 70.1% | NCI-H522 lung 88.1% | A549/ATCC NSCLC 87.7% | 786-0 renal 94.6% | COLO 205 colon 102%

CCc1ccc2c(c1)N(CCO)C1=C(C(=O)OC1)C2c1cccc(Br)c1 (stereo not given)
inactive: NCI-H23 lung 40.9% | NCI-H226 lung 39.5% | NCI-H322M lung 38.9% | HOP-62 NSCLC 31% | NCI-H460 lung 11.2% | HOP-92 NSCLC 75.6% | A549/ATCC NSCLC 29.2% | 786-0 renal 34.4%
active: NCI-H522 lung -26.3% | COLO 205 colon 5.9%

CC(=O)O[C@H]1[C@H](CC#CC#CC[C@@H]2C[C@]3(C)[C@H]4CC=C5[C@H]6[C@@H](C)[C@H](C)CC[C@]6(C(=O)NCCCCCCCCN)CC[C@@]5(C)[C@]4(C)CC[C@H]3C(C)(C)[C@H]2OC(C)=O)C[C@]2(C)[C@H]3CC=C4[C@H]5[C@@H](C)[C@H](C)CC[C@]5(C(=O)NCCCCCCCCN)CC[C@@]4(C)[C@]3(C)CC[C@H]2C1(C)C
active: NCI-H226 lung -83.5%
inactive: NCI-H23 lung 99.1% | NCI-H322M lung 106% | HOP-62 NSCLC 96.7% | NCI-H460 lung 103% | HOP-92 NSCLC 92.3% | NCI-H522 lung 106% | A549/ATCC NSCLC 102% | 786-0 renal 103% | COLO 205 colon 114%

O=C(Nc1ccc(Oc2ccc(Nc3nc4ccccc4s3)cc2)cc1)Nc1ccc(Cl)c(C(F)(F)F)c1
inactive: NCI-H322M lung 25.7% | HOP-62 NSCLC 17%
active: NCI-H23 lung -20.2% | NCI-H226 lung 4.93% | NCI-H460 lung 1.39% | HOP-92 NSCLC -25% | NCI-H522 lung -36.8% | A549/ATCC NSCLC 9.75% | 786-0 renal 1.24% | COLO 205 colon -84%

COc1ccc2nc(C)cc(Nc3ccccc3O)c2c1
inactive: NCI-H23 lung 100% | NCI-H322M lung 59.9% | NCI-H460 lung 20.6% | NCI-H522 lung 47.3% | COLO 205 colon 89.9%
active: NCI-H226 lung 0.475% | HOP-62 NSCLC -61.9% | HOP-92 NSCLC -23.7% | A549/ATCC NSCLC 3.25% | 786-0 renal -67%

C#CC[C@@H]1C[C@]2(C)[C@H]3CC[C@@H]4[C@H]5C(C(=C)C)CC[C@]5(C(=O)NCCCN5CCN(CCCN)CC5)CC[C@@]4(C)[C@]3(C)CC[C@H]2C(C)(C)[C@H]1OC(C)=O (stereo not given in full)
inactive: NCI-H226 lung 87.4%
active: NCI-H23 lung 3.21% | NCI-H322M lung -81.2% | HOP-62 NSCLC -59.7% | NCI-H460 lung -77% | HOP-92 NSCLC -78.3% | NCI-H522 lung 4.62% | A549/ATCC NSCLC -61.9% | 786-0 renal -97.5% | COLO 205 colon -68.3%

CCN(CC)CCC(CNc1ccnc2cc(Cl)ccc12)c1ccc(O)cc1 (stereo not given)
inactive: NCI-H23 lung 91.3% | NCI-H226 lung 102% | NCI-H322M lung 72.7% | HOP-62 NSCLC 87.4% | NCI-H460 lung 54.2% | HOP-92 NSCLC 53.3% | NCI-H522 lung 97.9% | A549/ATCC NSCLC 97.8% | 786-0 renal 92.3% | COLO 205 colon 71.5%

O=C(NNC(=S)Nc1ccccc1)c1ccc(Nc2ncnc3c2cnn3-c2cccc(Br)c2)cc1
inactive: NCI-H23 lung 99.8% | NCI-H226 lung 94.3% | NCI-H322M lung 95.5% | HOP-62 NSCLC 88% | NCI-H460 lung 112% | HOP-92 NSCLC 93.5% | NCI-H522 lung 88.6% | A549/ATCC NSCLC 112% | 786-0 renal 105% | COLO 205 colon 103%

CNCCCNc1ccnc2cc(Cl)ccc12
active: NCI-H23 lung -50.4% | NCI-H226 lung -17.6% | NCI-H322M lung -40.7% | HOP-62 NSCLC -27.1% | NCI-H460 lung -28.2% | HOP-92 NSCLC -17.9% | NCI-H522 lung -62.3% | A549/ATCC NSCLC 1.29% | 786-0 renal 3.83% | COLO 205 colon -88.9%

O=C(Nc1ccccc1)C(CCCCN1C(=O)c2ccccc2C1=O)N1C(=O)c2ccccc2C1=O (stereo not given)
inactive: NCI-H23 lung 107% | NCI-H226 lung 95.3% | NCI-H322M lung 98% | HOP-62 NSCLC 109% | NCI-H460 lung 109% | HOP-92 NSCLC 76.8% | NCI-H522 lung 94.6% | A549/ATCC NSCLC 97.8% | 786-0 renal 99.6% | COLO 205 colon 118%

COc1ccc(/C=C2\CCCC3=C2N=C2SC(C)=NN2C3c2ccc(OC)c(OC)c2)cc1OC (stereo not given)
inactive: NCI-H23 lung 35.5% | NCI-H226 lung 31% | NCI-H322M lung 27.9% | HOP-62 NSCLC 23.1% | NCI-H460 lung 19.1% | HOP-92 NSCLC 37.2% | NCI-H522 lung 35.8% | A549/ATCC NSCLC 20.1% | 786-0 renal 53% | COLO 205 colon 22.2%

CCN(CC)CCCC(C)Nc1cnc(C(=O)Nc2cc(C)cc3cccnc23)cn1 (stereo not given)
inactive: NCI-H23 lung 96.3% | NCI-H226 lung 60.4% | NCI-H322M lung 84.2% | HOP-62 NSCLC 91.2% | NCI-H460 lung 79.5% | HOP-92 NSCLC 51.4% | NCI-H522 lung 96.8% | A549/ATCC NSCLC 72.8% | 786-0 renal 88.2% | COLO 205 colon 37%

COc1cc(C)c2c(=O)c3c(oc2c1)C(=O)c1c(O)c(OC)cc(O)c1C3=O
active: NCI-H23 lung -2.42% | NCI-H460 lung 1.04% | HOP-92 NSCLC -32% | NCI-H522 lung -48.3% | A549/ATCC NSCLC 7.31%
inactive: NCI-H226 lung 30.7% | NCI-H322M lung 14.2% | HOP-62 NSCLC 25.7% | 786-0 renal 20% | COLO 205 colon 109%

CCCCN(CCCC)CCCN=c1nc2c(c(N)n1-c1ccccc1)c(=S)n(-c1ccccc1)c(=S)n2-c1ccccc1
active: NCI-H23 lung -56.3% | NCI-H226 lung -82.5% | NCI-H322M lung -57.8% | HOP-62 NSCLC -99.6% | NCI-H460 lung -95.7% | HOP-92 NSCLC -66.9% | NCI-H522 lung -54.8% | A549/ATCC NSCLC -38.4% | 786-0 renal -100% | COLO 205 colon -74.1%

CC(=O)N1N=C(c2ccc(C)cc2)CC1c1cn(-c2ccccc2)nc1-c1cccc(Nc2ccnc3cc(Cl)ccc23)c1 (stereo not given)
active: HOP-62 NSCLC -19.7%
inactive: NCI-H23 lung 79.1% | NCI-H226 lung 111% | NCI-H322M lung 56.9% | NCI-H460 lung 15.8% | HOP-92 NSCLC 78.7% | NCI-H522 lung 36% | A549/ATCC NSCLC 68.4% | 786-0 renal 52.3% | COLO 205 colon 93.8%

Nc1nonc1-c1nc2ccccc2n1Cc1ccc(F)cc1
inactive: NCI-H23 lung 70.6% | NCI-H226 lung 69.3% | NCI-H322M lung 69.8% | HOP-62 NSCLC 56.7% | NCI-H460 lung 49.3% | HOP-92 NSCLC 65% | A549/ATCC NSCLC 39.1% | 786-0 renal 76.4% | COLO 205 colon 42.8%
active: NCI-H522 lung 4.81%

COc1ccc2[nH]c(C(=O)OCc3ccc4cccc(O)c4n3)cc2c1
active: NCI-H23 lung -3.84% | NCI-H226 lung -68.1% | NCI-H460 lung 7.31% | HOP-92 NSCLC -78.2% | NCI-H522 lung -66.9% | 786-0 renal -76.1% | COLO 205 colon -69.1%
inactive: NCI-H322M lung 62.7% | HOP-62 NSCLC 35% | A549/ATCC NSCLC 21.2%
